# The list is not random: actives were taken first. Their share in the collection is about 21%.
# DRD3 antagonist – qHTS of D3 Dopamine Receptor Antagonist: qHTS; D(3) dopamine receptor (Homo sapiens), P35462; D3R cells, DiscoveRx beta-arrestin luminescence, antagonist mode; stronger effect = lower value; max response, negative = inhibition, %; 360,000 tested, 2.5% active; AID 652054, 2013; in the data active means max response below about -50%; inconclusive means no clear call, values can overlap the other calls; further: on the % scale 0 is the no-effect control and ±100 the full control effect
#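 Cells expressing the human receptor were seeded at 1500 cells/well, incubated overnight at 37 degrees C in 5% CO2, then exposed to library compounds with dopamine controls for 90 minutes at 37 degrees C before luminescent detection.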
# ClpP mod – qHTS Assay for Activators of ClpP | ATP-dependent Clp protease proteolytic subunit (Bacillus subtilis (strain 168)), P80244 | purified B. subtilis ClpP, FRET peptide cleavage, 20 min | Potency, µM (highest dose often 57.5 µM), inactives show top-dose activity change, negative = active | 340,000 tested, 1.9% active | AID 651965, 2013; active means well fitted falling curve with a large enough effect; inconclusive means small, poorly fitted or top-dose-only effect; inactive means no such curve, though single readings can be large or run the other way; further: potency means the concentration at half of the fitted maximal effect; the source files actives as falling curves though it sought activators and does not explain the sign; nearly all actives have a fitted effect of over 65% in size
#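 ClpP 10 microg/mL final, pH 8 Tris/KCl buffer with BSA, glycerol, Tween-20; compound pinned in; FRET-FV substrate; RT 20 min; Ex320/Em430; ΔFRET vs ADEP 5.8 microM, DMSO, no enzyme.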
# DRD3 agonist – qHTS of D3 Dopamine Receptor Agonist: qHTS | 410,000 tested, 0.58% active | max activation, % | D3R DiscoveRx beta-arrestin cells, luminescence, 90 min | D(3) dopamine receptor (Homo sapiens), P35462; in the data active means max activation above about 30%; further: 0% is about no effect
#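 Agonist mode: compounds and dopamine controls were applied to plated cells for 90 min at 37 degrees C after an overnight attachment at 1500 cells/well. Luminescent read-out followed 30 - 60 minutes at room temperature with DiscoveRx detection reagent.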
# IL-1B inflam inh – qHTS for Inhibitors of Inflammasome Signaling: IL-1-beta AlphaLISA Primary Screen; THP-1 LPS/ATP IL-1B secretion, AlphaLISA, 16 h; stronger effect = lower value; activity change, % at 57.5 µM; 360,000 tested, 4.7% active; in the data active means activity change below about -50%; inconclusive means mostly about -30% to -49%; further: on the % scale 0 is the no-effect control and ±100 the full control effect
#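 Secreted IL-1B measured by AlphaLISA bead assay after 16 h compound exposure of THP-1 cells; compounds (final up to 57.5 uM) added 1 h before LPS (250 ng/mL) and ATP (1.25 mM) stimulation; lower signal means less secretion.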
# TDP1 cell noCPT – qHTS for Inhibitors of human tyrosyl-DNA phosphodiesterase 1 (TDP1): qHTS in cells in absence of CPT; DT40 Tdp1-/- hTDP1 cells, no CPT, ATP luminescence, 48 h; Potency, µM (highest dose often 46.2 µM), for the others: at the highest dose activity change, negative = growth inhibition, usual class: inhibitors; 420,000 tested, 15% active; AID 686978, 2013; further: potency means the concentration at half of the fitted maximal effect; on the % scale 0 is the no-effect control and ±100 the full control effect; nearly all actives have a fitted effect of over 55% in size
#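 Chicken DT40 Tdp1-/- cells complemented with human TDP1, screened without camptothecin (DMSO vehicle only), 400 cells/well. Compounds pin-transferred, cells incubated at 37 °C for at least 48 hr. Growth read as ATP-dependent luminescence (CellTiter-Glo, 30 min at RT).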
# DT40 TDP1 CPT – qHTS for Inhibitors of human tyrosyl-DNA phosphodiesterase 1 (TDP1): qHTS in cells in presence of CPT; chicken DT40 Tdp1-/-;hTDP1 cells + 20 nM CPT, ATP luminescence, 48 h; Potency, µM (highest dose often 46.2 µM), without a hit: at the top dose activity change, negative = growth inhibition, usual class: inhibitors; 420,000 tested, 12% active; further: potency means the concentration at half of the fitted maximal effect; on the % scale 0 is the no-effect control and ±100 the full control effect; nearly all actives have a fitted effect of over 55% in size
#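 Cell growth measured by CellTiter-Glo luminescence after a minimum 48 h, 37 C compound exposure with 20 nM CPT in Tdp1-knockout DT40 cells stably expressing hTDP1, seeded 400/well; qHTS titration format.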
# * = called active by the depositor; ? = inconclusive; . = not tested or not shown; [ ] = another dose, or the depositor's remark. Unless noted, the call rests on the fitted dose curve; in most records, active means well fitted inhibition curve with a large enough effect; inconclusive means small, poorly fitted or top-dose-only effect; inactive means flat fitted curve, though single readings scatter.
SMILES,DRD3 antagonist,ClpP mod,DRD3 agonist,IL-1B inflam inh,TDP1 cell noCPT,DT40 TDP1 CPT
COc1cccc(-c2cc(C(=O)Nc3cc(OC)c(OC)c(OC)c3)no2)c1,18.1,-3.2%,7.2,-26.5,9.2µM*,11.6µM*
COc1ccc(/C=C\C(=O)O[C@@H]2C(O)C(O[C@@H]3OC(C)[C@H](O[C@@H]4OCC(O[C@H]5O[C@H](CO)[C@@H](O)C(O)C5O)C(O)C4O)C(O)C3O)[C@H](OC(=O)[C@]34CCC(C)(C)C[C@@H]3C3=CCC5[C@@]6(C)CC(O)C(O[C@@H]7OC(CO)C(O)[C@H](O)[C@H]7O)[C@@](C)(C(=O)O)C6CC[C@@]5(C)[C@]3(CO)CC4)O[C@H]2C)cc1 (some centres not stated),22.3,-1.5%,5.3,-97.2*,5.17µM*,3.66µM*
Cc1ccc(CN2CCN(Cc3ccc(C)s3)CC2CCO)cc1 (configuration not stated),-95.7*,.,-19.0,-1.0,-21.5%,-20.9%
Cn1nnnc1SCC(=O)N1CCCc2ccccc21,4.5,61.5%,3.6,33.5,-23.5%,-7.5%
Cc1ccc(NC(=O)c2cccc(NC(=O)/C=C/c3ccco3)c2)cc1C,-14.8,-4.9%,1.9,0.0,?,?
COC(=O)c1scc(C)c1NC(=O)c1ccc(Cl)cc1,-15.5,-1.7%,-12.8,5.7,?,-8.1%
CCOC(=O)[C@]12CCCC=C1N(Cc1ccccc1)C(=O)[C@H](CC(=O)NCc1cccc(C(F)(F)F)c1)C2,2.8,4.4%,1.5,?,?,?
C#CCn1cc(/C=N/Nc2nc3ccccc3[nH]2)c2ccccc21,?,-1.1%,-26.5,-92.4*,?,?
COc1ccccc1CNC(=O)c1ccc(-c2ccccc2C(F)(F)F)o1,-15.3,-21.1%,-16.8,-14.5,20.6µM*,20.6µM*
O=C1/C(=C/c2ccc([N+](=O)[O-])cc2)C=C(c2ccccc2)N1c1ccccc1,-15.9,-2.3%,-12.2,-0.3,?,?
C(/Oc1ccccc1)=C1\Nn2c(nnc2-c2cc(-c3ccccc3)n[nH]2)S1,.,-3.1%,.,.,20µM*,7.08µM*
CCn1c2ccccc2c2cc(/C=N/n3c(-c4cc(C)[nH]n4)n[nH]c3=S)ccc21,-22.6,.,5.4,30.8,?,20.6µM*
CCn1c(=NC(=O)CS(=O)(=O)c2ccc(F)cc2)sc2cccc(OC)c21,0.0,?,-10.3,-13.4,18.4µM*,14.6µM*
COc1ccc2c(c1)CC(C(=O)NCCN1CCN(c3ccccc3F)CC1)CO2 (configuration not stated),.,-4.0%,2.3,.,?,?
Cc1ccc(-c2nc(C=Nc3ccc(O)cc3)c(O)o2)cc1,-9.7,-1.0%,1.0,-86.1*,10.3µM*,7.31µM*
O=C(Nc1ccncc1)c1ccc(Cl)c(Cl)c1,-1.2,.,2.9,?,11.6µM*,-22.4%
COc1ccc(OCC(O)Cn2c(Nc3cccc(C)c3)nc3c2c(=O)n(C)c(=O)n3C)cc1 (configuration not stated),12.2,-0.9%,7.5,32.8,14.6µM*,?
COc1ccccc1N1CCN(c2nc3ccc(C(=O)c4ccccc4)cc3n3c(C)nnc23)CC1,.,1.1%,4.2,.,-0.5%,-3.4%
O=C1CC(c2cc(-c3ccccc3)no2)C1,-8.1,0.1%,2.1,10.6,-20.3%,-4.6%
COc1cc2cc(CN(C(=O)NC3CCCCC3)C3CCCC3)c(=O)[nH]c2cc1OC,5.8,25.1µM*,-7.8,-4.1,?,-24.6%
CCN1CCOC(=O)C1CC(=O)Nc1ccc(Br)cc1 (configuration not stated),.,-3.6%,-4.7,.,?,23.1µM*
CC(C)(C)c1cc(NC(=O)C2(C)CCN2C(=O)c2ccccc2CCc2ccccc2)no1 (configuration not stated),121.4,0.3%,4.8,6.1,20.6µM*,?
Cc1ccc(N(C(=O)CNC(=O)c2cccs2)C(C(=O)NC2CCCC2)c2ccncc2)cc1 (configuration not stated),11.0,.,-1.6,6.8,-16.5%,-1.3%
CC(=O)N(c1ccc(C(C)C)cc1)C1C=CS(=O)(=O)C1 (configuration not stated),33.0,-15.5%,0.2,8.7,-4.1%,-0.6%
CCCNC(=O)C(Cc1ccc(F)cc1)NC(=O)c1ccc(C#N)cc1 (configuration not stated),2.2,-1.3%,-6.0,18.4,-18.5%,-19.2%
SMILES,DRD3 antagonist,ClpP mod,DRD3 agonist,IL-1B inflam inh,TDP1 cell noCPT,DT40 TDP1 CPT
CCOC(=O)c1ccc(-c2ccc(/C=N/NC(=O)CN(c3ccccc3Cl)S(C)(=O)=O)o2)cc1,52.5,.,44.0*,-8.6,23.1µM*,?
Cc1ccc(OCC(=O)NCCNC(=O)c2ccncc2)cc1,-5.7,.,2.6,1.6,-12.4%,4.7%
Oc1cccc(Nc2nc(O)c(/C=C3\C=Nc4ccccc43)s2)c1,?,-3.5%,-2.9,82.7,?,?
O=C(O)/C=C/C(=O)Nc1cccc(C(F)(F)F)c1,-0.6,.,-3.5,-13.0,-6.2%,0.5%
COc1ccc2c(c1)CCc1sc(NC(=O)c3ccc(Cl)cc3)nc1-2,.,-27.8%,-9.8,.,20.6µM*,18.4µM*
O=C(CO)[C@@H](O)[C@H](O)[C@@H](O)C(=O)O,.,.,7.0,.,8.8%,13.9%
CCN(CC)C(=O)c1[nH]cnc1C(=O)N[C@@H](Cc1ccccc1)C(=O)OC(C)(C)C,0.0,-0.5%,-1.0,28.1,?,?
c1ccc2nc(-c3nc4ccccc4[nH]3)ccc2c1,3.6,31.6µM*,-1.4,14.9,5.17µM*,?
O=C1C=C(O)c2ccccc2C1=O,.,.,.,.,-1.9%[9.04 µM],?
CCOc1ccc(NC(=O)CC2C(=O)N(c3ccc(OC)cc3)C(=O)N2CCc2cccs2)cc1 (configuration not stated),13.2,-2.3%,-1.1,0.0,?,-22.0%
